# Measurements published in the supplement of paper PMC11732987, “Enantioselective OTUD7B fragment discovery through chemoproteomics screening and high-throughput optimisation” (Communications Chemistry, 2025).
# Unmarked numbers belong to inactive results.
# How the values were obtained:
# Test in all cases: log2 ratio of Biotin-Ahx-Ub-VS probe labelling (fragment/DMSO); higher = less target engagement (more negative = stronger competition), active = hit call of the paper (q ≤ 0.05, log2 ratio ≤ -1)
# Details in all cases: compound concentration: 200 uM; treatment time: 3 h
# [1] = molecular target: UniProt O00507
# Sequence of UniProt O00507 (O00507 whole entry, the tested form may be a part): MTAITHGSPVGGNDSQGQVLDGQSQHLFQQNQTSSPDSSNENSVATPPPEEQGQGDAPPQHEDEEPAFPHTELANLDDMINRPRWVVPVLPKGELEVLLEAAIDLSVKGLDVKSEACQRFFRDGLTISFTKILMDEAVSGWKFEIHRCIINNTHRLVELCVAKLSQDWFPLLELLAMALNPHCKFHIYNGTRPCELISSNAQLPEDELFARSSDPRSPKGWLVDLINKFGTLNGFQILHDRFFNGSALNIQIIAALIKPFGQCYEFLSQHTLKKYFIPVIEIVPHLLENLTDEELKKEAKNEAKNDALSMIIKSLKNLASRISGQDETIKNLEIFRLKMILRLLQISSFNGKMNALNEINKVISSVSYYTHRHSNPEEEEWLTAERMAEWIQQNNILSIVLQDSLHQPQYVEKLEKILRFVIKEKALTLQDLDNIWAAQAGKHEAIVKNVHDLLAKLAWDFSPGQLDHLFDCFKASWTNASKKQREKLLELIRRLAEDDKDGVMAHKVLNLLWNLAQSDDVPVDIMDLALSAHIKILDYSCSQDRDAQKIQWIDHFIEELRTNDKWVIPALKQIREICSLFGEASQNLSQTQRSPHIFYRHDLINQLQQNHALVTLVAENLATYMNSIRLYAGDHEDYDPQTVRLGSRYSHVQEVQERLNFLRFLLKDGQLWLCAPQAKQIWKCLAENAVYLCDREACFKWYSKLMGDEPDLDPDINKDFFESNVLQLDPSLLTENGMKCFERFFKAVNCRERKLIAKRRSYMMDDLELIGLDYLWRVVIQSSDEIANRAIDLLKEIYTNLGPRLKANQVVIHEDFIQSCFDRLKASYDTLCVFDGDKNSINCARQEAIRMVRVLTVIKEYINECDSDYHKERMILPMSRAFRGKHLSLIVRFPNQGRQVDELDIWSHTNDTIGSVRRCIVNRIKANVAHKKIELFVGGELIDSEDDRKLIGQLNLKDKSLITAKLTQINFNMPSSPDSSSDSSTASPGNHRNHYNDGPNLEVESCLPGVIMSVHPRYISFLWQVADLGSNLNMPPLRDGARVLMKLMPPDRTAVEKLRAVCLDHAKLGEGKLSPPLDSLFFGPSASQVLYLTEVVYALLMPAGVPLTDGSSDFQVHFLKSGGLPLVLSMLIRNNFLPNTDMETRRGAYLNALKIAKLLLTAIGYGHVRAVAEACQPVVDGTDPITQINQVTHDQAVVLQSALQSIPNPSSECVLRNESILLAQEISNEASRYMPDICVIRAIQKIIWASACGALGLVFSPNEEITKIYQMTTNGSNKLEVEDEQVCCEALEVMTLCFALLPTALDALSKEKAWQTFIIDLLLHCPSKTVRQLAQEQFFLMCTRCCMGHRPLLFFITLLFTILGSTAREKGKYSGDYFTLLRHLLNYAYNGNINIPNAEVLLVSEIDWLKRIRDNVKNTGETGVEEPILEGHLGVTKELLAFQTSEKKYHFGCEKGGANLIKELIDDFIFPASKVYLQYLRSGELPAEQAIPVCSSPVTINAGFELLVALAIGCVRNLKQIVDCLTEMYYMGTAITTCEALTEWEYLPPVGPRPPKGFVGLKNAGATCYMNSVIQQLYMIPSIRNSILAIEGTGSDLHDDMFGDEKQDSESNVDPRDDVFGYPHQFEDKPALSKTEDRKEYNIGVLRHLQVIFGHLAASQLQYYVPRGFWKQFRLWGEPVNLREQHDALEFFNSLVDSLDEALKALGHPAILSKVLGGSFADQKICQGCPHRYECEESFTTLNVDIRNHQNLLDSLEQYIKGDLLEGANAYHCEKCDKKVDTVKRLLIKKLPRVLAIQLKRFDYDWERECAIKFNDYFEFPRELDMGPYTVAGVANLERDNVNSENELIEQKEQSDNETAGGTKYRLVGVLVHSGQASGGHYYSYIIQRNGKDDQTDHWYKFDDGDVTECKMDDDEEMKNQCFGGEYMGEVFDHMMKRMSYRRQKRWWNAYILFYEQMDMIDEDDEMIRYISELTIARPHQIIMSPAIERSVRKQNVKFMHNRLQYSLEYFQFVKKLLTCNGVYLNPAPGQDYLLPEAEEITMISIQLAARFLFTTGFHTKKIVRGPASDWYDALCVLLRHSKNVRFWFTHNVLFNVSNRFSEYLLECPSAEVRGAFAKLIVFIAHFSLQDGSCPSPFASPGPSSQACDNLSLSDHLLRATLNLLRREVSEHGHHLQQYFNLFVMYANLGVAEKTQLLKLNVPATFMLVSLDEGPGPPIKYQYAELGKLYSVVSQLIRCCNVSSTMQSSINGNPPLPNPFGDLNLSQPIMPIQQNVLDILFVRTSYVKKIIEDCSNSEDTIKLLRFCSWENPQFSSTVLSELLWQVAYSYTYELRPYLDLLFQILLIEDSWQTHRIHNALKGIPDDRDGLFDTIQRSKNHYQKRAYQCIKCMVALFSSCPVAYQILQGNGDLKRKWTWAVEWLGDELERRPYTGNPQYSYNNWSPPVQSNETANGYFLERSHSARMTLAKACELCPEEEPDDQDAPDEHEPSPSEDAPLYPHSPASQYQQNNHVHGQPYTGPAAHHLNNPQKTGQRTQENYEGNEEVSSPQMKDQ
# Procedure, shortened: (§1)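 HEK293T lysate (495 µg per sample, in Tris/CHAPS/IGEPAL buffer with protease inhibitors) was exposed in triplicate for 3 h to fragment at 200 µM or to vehicle, then to Biotin-Ahx-Ub-VS at 0.5 µM final for 1 h. Labelled DUBs were enriched on NeutrAvidin, digested with LysC and trypsin, and analysed by diaPASEF LC-MS/MS. Spectronaut label-free quantities were normalised to the global median, and values are average log2 ratios of fragment over vehicle from an unpaired t-test. Only proteins with ≥2 unique peptides were used.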
# [2] = molecular target: UniProt P51784
# Sequence of UniProt P51784 (P51784 whole entry): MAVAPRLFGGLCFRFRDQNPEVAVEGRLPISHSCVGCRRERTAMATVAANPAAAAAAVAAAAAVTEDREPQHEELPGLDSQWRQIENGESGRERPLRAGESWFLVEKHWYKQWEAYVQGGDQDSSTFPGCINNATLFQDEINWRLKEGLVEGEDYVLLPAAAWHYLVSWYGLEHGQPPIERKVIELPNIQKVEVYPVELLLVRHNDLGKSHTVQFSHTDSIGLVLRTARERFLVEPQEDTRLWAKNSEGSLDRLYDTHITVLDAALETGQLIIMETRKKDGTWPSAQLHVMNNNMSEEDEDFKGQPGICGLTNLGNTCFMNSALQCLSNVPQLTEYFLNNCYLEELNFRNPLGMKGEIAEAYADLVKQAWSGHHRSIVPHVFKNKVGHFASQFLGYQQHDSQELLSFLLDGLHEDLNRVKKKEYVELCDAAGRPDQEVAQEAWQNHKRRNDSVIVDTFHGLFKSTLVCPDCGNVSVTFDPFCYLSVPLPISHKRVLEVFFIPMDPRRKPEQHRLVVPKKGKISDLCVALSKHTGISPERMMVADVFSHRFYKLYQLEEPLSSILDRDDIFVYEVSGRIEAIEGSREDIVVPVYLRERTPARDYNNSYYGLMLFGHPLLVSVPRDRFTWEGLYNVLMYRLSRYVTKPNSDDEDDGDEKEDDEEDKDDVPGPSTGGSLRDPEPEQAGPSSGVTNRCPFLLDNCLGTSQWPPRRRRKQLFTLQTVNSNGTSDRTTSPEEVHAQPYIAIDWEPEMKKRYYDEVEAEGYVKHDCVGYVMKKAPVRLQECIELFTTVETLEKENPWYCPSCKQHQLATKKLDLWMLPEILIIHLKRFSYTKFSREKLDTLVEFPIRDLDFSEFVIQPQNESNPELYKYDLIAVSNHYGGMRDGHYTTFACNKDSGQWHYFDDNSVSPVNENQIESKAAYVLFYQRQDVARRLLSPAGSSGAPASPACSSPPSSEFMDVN
# Procedure, shortened: as §1
# [3] = molecular target: T1, UniProt Q5T2D3
# T1 sequence (whole entry): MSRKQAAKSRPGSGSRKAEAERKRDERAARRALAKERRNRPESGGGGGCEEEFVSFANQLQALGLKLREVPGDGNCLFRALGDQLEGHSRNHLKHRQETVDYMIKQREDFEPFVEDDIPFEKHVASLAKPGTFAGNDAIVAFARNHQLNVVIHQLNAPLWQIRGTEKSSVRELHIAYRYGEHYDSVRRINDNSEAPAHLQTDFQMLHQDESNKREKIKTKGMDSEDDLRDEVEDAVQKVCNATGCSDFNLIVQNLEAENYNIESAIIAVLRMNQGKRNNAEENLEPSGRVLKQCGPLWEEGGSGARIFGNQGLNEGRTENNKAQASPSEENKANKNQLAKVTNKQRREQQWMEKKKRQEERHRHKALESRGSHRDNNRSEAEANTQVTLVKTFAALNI
# Procedure, shortened: as §1
# [4] = molecular target: T2, UniProt Q8TE49
# T2 sequence (whole entry): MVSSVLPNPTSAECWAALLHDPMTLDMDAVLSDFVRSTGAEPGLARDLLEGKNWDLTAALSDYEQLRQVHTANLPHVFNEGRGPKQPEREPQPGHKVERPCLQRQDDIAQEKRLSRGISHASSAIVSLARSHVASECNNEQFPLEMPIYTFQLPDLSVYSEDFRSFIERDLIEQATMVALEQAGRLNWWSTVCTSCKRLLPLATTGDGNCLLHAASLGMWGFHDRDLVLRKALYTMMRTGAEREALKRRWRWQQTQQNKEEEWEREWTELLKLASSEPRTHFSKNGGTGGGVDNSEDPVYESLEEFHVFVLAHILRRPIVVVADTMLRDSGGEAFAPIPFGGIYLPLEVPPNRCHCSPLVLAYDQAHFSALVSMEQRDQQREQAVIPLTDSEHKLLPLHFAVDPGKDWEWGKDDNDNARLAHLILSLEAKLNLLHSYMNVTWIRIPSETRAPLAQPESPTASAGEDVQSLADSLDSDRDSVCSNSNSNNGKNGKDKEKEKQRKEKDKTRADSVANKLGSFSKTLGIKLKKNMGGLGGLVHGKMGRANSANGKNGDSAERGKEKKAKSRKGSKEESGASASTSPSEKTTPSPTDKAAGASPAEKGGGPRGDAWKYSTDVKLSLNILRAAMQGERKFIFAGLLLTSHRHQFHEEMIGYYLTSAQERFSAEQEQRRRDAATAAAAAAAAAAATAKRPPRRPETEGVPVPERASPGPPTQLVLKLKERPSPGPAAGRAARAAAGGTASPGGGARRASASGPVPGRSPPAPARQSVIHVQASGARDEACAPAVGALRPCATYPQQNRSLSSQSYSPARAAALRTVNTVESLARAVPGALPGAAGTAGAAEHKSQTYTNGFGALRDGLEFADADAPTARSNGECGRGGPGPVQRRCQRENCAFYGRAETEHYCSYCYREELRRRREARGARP
# Procedure, shortened: as §1
# [5] = molecular target: T3, UniProt Q9P2H5
# T3 sequence (whole entry): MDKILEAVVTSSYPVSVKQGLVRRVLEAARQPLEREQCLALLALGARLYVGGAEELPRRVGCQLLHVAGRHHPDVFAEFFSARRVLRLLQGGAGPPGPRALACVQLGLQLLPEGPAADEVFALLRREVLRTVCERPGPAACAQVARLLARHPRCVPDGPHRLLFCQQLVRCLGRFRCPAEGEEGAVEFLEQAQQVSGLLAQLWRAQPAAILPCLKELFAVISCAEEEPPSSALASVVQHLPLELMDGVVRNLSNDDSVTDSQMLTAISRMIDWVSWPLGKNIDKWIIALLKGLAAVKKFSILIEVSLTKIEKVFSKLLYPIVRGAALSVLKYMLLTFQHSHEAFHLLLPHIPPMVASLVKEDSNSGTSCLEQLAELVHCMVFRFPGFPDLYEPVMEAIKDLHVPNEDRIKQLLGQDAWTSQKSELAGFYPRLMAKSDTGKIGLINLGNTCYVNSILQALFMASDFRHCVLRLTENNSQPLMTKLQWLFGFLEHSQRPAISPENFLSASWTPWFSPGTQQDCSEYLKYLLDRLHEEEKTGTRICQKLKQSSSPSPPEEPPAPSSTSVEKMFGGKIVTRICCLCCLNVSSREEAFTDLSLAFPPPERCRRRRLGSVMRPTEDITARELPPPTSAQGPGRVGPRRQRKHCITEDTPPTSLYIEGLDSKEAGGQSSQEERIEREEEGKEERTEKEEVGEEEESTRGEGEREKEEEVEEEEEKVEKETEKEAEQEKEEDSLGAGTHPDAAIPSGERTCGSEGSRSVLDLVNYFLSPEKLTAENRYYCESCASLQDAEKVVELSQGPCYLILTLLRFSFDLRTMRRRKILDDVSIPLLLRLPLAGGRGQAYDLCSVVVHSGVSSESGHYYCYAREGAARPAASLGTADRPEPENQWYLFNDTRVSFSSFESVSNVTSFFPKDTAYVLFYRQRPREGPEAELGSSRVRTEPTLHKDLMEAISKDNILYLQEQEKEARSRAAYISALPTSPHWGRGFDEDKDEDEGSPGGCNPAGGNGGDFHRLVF
# Procedure, shortened: as §1
# [6] = molecular target: T4, UniProt Q9UGI0
# T4 sequence (whole entry): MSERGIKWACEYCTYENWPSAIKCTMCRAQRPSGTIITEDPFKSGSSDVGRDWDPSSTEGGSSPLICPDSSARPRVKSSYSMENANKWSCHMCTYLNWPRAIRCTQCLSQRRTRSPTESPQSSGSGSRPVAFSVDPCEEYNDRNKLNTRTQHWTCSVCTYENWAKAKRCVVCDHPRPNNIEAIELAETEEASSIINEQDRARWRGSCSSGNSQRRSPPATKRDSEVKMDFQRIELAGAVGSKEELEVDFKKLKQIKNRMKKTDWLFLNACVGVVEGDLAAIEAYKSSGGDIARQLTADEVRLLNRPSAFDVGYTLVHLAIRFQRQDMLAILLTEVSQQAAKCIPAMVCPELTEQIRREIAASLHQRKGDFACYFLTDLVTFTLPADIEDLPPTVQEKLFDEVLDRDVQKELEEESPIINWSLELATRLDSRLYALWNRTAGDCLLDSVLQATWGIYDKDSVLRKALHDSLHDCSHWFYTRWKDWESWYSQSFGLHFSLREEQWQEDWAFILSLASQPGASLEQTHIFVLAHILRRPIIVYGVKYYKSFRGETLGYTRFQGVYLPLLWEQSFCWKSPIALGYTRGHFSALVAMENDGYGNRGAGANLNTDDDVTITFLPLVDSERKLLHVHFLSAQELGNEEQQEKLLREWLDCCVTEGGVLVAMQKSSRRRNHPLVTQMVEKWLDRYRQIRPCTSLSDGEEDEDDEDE
# Procedure, shortened: as §1
# [7] = molecular target: T5, YOD1 (UniProt Q5VVQ6)
# T5 sequence (whole entry): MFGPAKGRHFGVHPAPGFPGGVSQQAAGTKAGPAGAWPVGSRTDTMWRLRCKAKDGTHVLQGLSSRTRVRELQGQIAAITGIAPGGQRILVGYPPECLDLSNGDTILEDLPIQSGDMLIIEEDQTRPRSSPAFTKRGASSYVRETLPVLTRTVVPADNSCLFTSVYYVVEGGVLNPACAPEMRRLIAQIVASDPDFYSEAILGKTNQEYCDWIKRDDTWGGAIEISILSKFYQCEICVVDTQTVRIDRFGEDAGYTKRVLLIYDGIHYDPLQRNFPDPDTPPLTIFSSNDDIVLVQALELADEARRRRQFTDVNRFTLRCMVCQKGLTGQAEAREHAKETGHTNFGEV
# Procedure, shortened: as §1
SMILES,log2 ratio of Biotin-Ahx-Ub-VS probe labelling [1],log2 ratio of Biotin-Ahx-Ub-VS probe labelling [2],log2 ratio of Biotin-Ahx-Ub-VS probe labelling [3],log2 ratio of Biotin-Ahx-Ub-VS probe labelling [4],log2 ratio of Biotin-Ahx-Ub-VS probe labelling [5],log2 ratio of Biotin-Ahx-Ub-VS probe labelling [6],log2 ratio of Biotin-Ahx-Ub-VS probe labelling [7]
Cc1ccccc1C1(CNC(=O)CCl)CCOCC1,0.332,0.00427,-0.0687,-0.333,-0.221,-0.577,-0.0207
C[C@H]1CN(C(=O)CCl)CCN1C(=O)c1cnn(C)c1.Cl,0.326,0.00812,-0.292,-0.57,-0.408,0.189,0.0183
Cc1cc(C(=O)NC2CCN(C(=O)CCl)CC2)no1,-0.438,-0.169,-0.252,-0.394,0.0224,-0.0524,-0.256
CC(NC(=O)CCl)c1noc(Cc2ccccc2)n1 (stereo not drawn),-0.447,-0.0798,-0.347,-0.443,-0.534,-0.904,-0.247
O=C(CCl)NC1CCC(C(F)(F)F)CC1 (stereo not drawn),-0.728,0.104,-0.211,-0.706,0.159,-0.54,-0.348
NS(=O)(=O)c1ccc(Cl)c(NC(=O)CCl)c1,-0.168,0.0886,-0.424,-1.53 (active),-0.0565,-0.791,-0.361
O=C(CCl)NCCc1cccc2ccccc12,0.608,0.159,-0.0259,-0.28,0.0801,0.238,0.263
O=C(CCl)Nc1cccc(C(=O)N2CCSCC2)c1,-0.587,-0.172,-0.17,-0.399,0.0593,-0.309,-0.58
Cl.O=C(CN1CCN(C(=O)CCl)CC1)Nc1ccc(F)cc1,0.543,0.0839,-0.013,-0.19,-0.164,-0.166,0.204
